Laboratory results published in PubChem BioAssay (EPA / NIEHS).
Activity calls are given as the source filed them. The calls were made as follows: active = hit-call score of the fitted dose curve at least 0.9, where 1 is the maximum; inactive = score below 0.9.

These compounds were tested against Cytochrome P450 2C18 (Homo sapiens) (UniProt P33260) (assay: NVS_ADME_hCYP2C18: NovaScreen (NVS) CYP450-related Enzyme Activity (ADME) Assay for human CYP2C18 (AID 2283103)).
Method: NVS_ADME_hCYP2C18 is a biochemical, single-readout assay that uses extracted gene-proteins in a cell-free assay. Measurements were taken 0.5 hour after chemical dosing in a 96-well plate.NVS_ADME_hCYP2C18 is one of one assay component(s) measured or calculated from the NVS_ADME_hCYP2C18 assay. It is designed to make measurements of enzyme activity, a form of enzyme reporter, as detected with fluorescence intensity signals by Fluorescence technology.Data from the assay component NVS_ADME_hCYP2C18 was analyzed into 1 assay endpoint. This assay endpoint, NVS_ADME_hCYP2C18, was analyzed in the positive analysis fitting direction relative to Acetonitrile as the negative control and baseline of activity. Using a type of enzyme reporter, loss-of-signal activity can be used to understand changes in the enzymatic activity as they relate to the gene CYP2C18. Furthermore, this assay endpoint can be referred to as a primary readout, because this assay has produced multiple assay endpoints where this one serves a enzymatic activity function. To generalize the intended target to other relatable targets, this assay endpoint is annotated to the cyp intended target family, where the subfamily is xenobiotic metabolism.
Binding assays used specific radioligands (tritiated, iodinated) with non-radioactive competitive displacement ligands in agonist or antagonist protocols (as indicated) and various reference compounds and inhibitors to titrate specific binding to receptors and transporters. Most enzyme assays (CYPs, kinases, phosphatases, proteases, HDACs) used recombinant protein and specific substrates (fluorescence mostly, some colorimetric and radioactive) and inhibitors, followed by a biochemical separation of substrate and product. All assays for the biochemical HTS were initially run in duplicate at a single concentration (10 uM for CYP450 assays and 25 uM for all others). Assay-chemical combinations meeting a pre-defined threshold (e.g., 30% inhibition and other criteria defined below) were then run in singleton concentration-response format with maximum concentration of 20 uM for CYPs and 50 uM for all others. Each assay was run with positive and negative controls, and concurrent controls on every plate. The follow-up (secondary) screen tested active chemical-pairs in concentration series, as well as a few additional assays not tested in the primary screen, some selected negative inactives, and several cases re-run in the concentration series for confirmatory purposes.

Sequence of Cytochrome P450 2C18 (Homo sapiens) (P33260 whole entry, looked up): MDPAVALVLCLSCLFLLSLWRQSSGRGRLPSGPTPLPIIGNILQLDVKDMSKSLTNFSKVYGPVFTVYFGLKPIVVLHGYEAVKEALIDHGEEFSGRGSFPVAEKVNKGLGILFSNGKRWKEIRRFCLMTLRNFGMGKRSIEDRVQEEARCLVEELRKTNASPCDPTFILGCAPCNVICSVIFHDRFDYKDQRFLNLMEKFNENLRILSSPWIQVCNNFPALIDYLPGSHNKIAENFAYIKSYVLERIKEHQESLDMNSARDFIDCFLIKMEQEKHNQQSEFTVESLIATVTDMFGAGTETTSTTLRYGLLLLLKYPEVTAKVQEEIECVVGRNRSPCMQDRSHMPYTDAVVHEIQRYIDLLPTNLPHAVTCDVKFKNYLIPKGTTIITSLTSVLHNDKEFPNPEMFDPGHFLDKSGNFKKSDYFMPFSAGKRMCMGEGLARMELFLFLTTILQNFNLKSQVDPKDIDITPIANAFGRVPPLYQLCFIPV

Q: With `O=C(O)C(F)(F)C(F)(F)C(F)(F)C(F)(F)C(F)(F)C(F)(F)C(F)(F)F` as the compound, how does the outcome read?
A: inactive

Q: For `CC(C)(C)C(O)C(Oc1ccc(Cl)cc1)n1cncn1` (configuration not stated), which AC50 is on record?
A: 7.93 µM (active)

Q: For `O=S(=O)(O)C(F)(F)C(F)(F)C(F)(F)C(F)(F)C(F)(F)C(F)(F)C(F)(F)C(F)(F)F`, which AC50 is on record?
A: 0.875 µM (active)

Q: `CCCN(CCOc1c(Cl)cc(Cl)cc1Cl)C(=O)n1ccnc1` was tested. Which AC50 did it give?
A: 0.588 µM (active)

Q: How did the AC50 turn out when `CN1CSC(=S)N(C)C1` was run?
A: 4.32 µM (active)

Q: With `Oc1ccc(Cl)cc1Cc1ccccc1` as the compound, how does the AC50 read?
A: 6.87 µM (active)

Q: With `CC[C@H](C)[C@H]1O[C@]2(C=C[C@@H]1C)C[C@@H]1C[C@@H](C/C=C(\C)[C@@H](O[C@H]3C[C@H](OC)[C@@H](O[C@H]4C[C@H](OC)[C@@H](O)[C@H](C)O4)[C@H](C)O3)[C@@H](C)/C=C/C=C3\CO[C@@H]4[C@H](O)C(C)=C[C@@H](C(=O)O1)[C@]34O)O2` (tested in a mixture with another compound) as the compound, how does the AC50 read?
A: 5.02 µM (active)

Q: How did the AC50 turn out when `CCOC1Oc2ccc(OS(C)(=O)=O)cc2C1(C)C` (configuration not stated) was run?
A: 5.65 µM (active)

Q: For `COP(=S)(OC)Oc1ccc([N+](=O)[O-])cc1`, which AC50 is on record?
A: 2.7 µM (active)

Q: For `CC(C)N(C(=O)COc1nnc(C(F)(F)F)s1)c1ccc(F)cc1`, which AC50 is on record?
A: 5.82 µM (active)

Q: How did the AC50 turn out when `CC(C)(C)C(O)/C(=C\c1ccc(Cl)cc1Cl)n1cncn1` (configuration not stated) was run?
A: 0.0386 µM (active)

Q: Which AC50 does the source give for `COc1nn(CSP(=S)(OC)OC)c(=O)s1` here?
A: 3.67 µM (active)
